Reference: paper PMC7862700, “An all-to-all approach to the identification of sequence-specific readers for epigenetic DNA modifications on cytosine”

Key:
Experiment in all cases: DAPPL (digital affinity profiling via proximity ligation, sequencing); 10 mM Tris-HCl pH 7.5, 50 mM NaCl, 1 mM DTT, 4% glycerol, room temperature, 30 min; GST-TFs on glutathione beads, 16-mer random dsDNA library, 0.1% formaldehyde crosslink after washing; high values mean tight binding
FLI1 = biological target: T1, FLI1 (Homo sapiens, UniProt Q01543 1-452); details: protein: recombinant; tags: N-terminal GST; dsDNA, one strand shown
T1 sequence: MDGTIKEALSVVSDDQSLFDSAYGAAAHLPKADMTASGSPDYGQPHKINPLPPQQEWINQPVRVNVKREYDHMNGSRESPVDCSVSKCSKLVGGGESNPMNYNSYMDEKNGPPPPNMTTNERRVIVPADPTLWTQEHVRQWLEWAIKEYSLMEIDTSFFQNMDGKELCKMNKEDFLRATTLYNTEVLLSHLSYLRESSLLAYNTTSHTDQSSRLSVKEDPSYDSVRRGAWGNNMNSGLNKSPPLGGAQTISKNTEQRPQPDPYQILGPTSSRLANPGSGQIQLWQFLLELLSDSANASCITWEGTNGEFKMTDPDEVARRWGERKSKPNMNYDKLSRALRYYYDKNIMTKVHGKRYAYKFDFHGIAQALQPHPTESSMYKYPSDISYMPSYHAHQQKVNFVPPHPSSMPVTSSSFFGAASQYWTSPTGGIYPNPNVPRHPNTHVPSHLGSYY
Outline: (§1)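 Human transcription factors fused to GST were expressed in yeast, captured on glutathione beads, given DNA barcodes and pooled with a GST-only negative control. Pools were incubated with 200 nmole of a 16-mer random double-stranded DNA library in Tris/NaCl/DTT/glycerol buffer at room temperature for 30 min. They were then washed, crosslinked with 0.1% formaldehyde, proximity-ligated (BsaI/T4 ligase, 1 h, 37 °C), PCR-amplified and sequenced on an Illumina NextSeq500. Binding signal is each 6-mer's read frequency for a factor divided by its frequency for the GST control.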

ELK1 = biological target: T2, ELK1 (Homo sapiens, UniProt P19419 1-428); details: protein: recombinant; tags: N-terminal GST; dsDNA, one strand shown
T2 sequence: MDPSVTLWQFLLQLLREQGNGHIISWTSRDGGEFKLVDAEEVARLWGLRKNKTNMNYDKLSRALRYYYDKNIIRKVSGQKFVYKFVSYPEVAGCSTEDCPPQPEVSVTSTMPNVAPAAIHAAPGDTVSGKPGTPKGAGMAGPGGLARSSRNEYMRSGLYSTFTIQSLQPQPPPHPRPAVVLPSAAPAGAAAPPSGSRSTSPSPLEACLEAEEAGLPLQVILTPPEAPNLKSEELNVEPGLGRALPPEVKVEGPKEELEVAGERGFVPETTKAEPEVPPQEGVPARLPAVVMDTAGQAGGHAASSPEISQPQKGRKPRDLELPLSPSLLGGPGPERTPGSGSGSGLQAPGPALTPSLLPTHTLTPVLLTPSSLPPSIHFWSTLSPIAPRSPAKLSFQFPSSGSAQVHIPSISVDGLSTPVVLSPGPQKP
Outline: as §1

GABPA = biological target: T3, GABPA (Homo sapiens, UniProt Q06546 1-454); details: protein: recombinant; tags: N-terminal GST; dsDNA, one strand shown
T3 sequence: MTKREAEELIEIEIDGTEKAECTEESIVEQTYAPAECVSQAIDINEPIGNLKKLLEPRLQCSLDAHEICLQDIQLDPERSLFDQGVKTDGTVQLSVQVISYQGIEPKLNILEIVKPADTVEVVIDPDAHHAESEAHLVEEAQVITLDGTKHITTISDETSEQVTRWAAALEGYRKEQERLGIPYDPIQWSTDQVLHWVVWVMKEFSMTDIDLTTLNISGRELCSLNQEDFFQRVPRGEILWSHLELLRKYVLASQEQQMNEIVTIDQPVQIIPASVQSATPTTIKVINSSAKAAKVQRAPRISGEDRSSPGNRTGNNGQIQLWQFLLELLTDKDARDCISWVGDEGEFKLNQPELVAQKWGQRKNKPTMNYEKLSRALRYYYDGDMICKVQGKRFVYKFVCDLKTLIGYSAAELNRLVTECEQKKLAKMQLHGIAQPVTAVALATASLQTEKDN
Outline: as §1

ERG = biological target: T4, ERG (Homo sapiens, UniProt P11308 1-479); details: protein: recombinant; tags: N-terminal GST; dsDNA, one strand shown
T4 sequence: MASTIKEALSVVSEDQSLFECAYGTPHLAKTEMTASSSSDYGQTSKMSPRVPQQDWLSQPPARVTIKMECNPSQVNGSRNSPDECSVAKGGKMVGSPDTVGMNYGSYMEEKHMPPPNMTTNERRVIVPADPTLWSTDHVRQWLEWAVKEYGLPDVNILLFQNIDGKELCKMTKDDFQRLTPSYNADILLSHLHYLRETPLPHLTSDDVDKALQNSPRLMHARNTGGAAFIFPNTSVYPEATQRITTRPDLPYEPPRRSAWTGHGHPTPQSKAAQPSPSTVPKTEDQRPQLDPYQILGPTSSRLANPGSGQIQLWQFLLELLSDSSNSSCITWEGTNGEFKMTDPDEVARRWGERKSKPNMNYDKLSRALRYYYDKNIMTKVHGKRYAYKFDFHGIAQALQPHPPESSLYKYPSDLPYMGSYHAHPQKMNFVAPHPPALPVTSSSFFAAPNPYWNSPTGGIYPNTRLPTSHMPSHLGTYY
Outline: as §1

ELF1 = ELF1 (Homo sapiens, UniProt P32519 1-619); details: protein: recombinant; tags: N-terminal GST; dsDNA, one strand shown
Sequence of ELF1 (P32519 whole entry): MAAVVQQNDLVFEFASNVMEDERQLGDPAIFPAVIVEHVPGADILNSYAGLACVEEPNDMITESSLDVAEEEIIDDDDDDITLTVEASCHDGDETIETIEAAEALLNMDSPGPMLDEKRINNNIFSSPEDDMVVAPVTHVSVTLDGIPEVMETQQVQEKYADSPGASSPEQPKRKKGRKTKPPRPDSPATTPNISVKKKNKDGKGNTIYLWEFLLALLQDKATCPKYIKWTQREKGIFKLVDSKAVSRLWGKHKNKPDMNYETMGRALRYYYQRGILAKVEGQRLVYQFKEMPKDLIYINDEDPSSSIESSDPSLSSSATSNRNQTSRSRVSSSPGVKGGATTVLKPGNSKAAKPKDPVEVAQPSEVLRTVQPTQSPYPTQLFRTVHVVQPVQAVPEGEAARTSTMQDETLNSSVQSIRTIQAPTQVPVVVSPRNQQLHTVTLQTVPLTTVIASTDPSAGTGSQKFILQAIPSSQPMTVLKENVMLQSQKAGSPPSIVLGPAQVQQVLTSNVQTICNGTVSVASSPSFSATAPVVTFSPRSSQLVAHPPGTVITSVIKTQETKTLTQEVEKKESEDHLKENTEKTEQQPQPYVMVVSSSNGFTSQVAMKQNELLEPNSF
Outline: as §1

EHF = biological target: T5, EHF (Homo sapiens, UniProt Q9NZC4 1-300); details: protein: recombinant; tags: N-terminal GST; dsDNA, one strand shown
T5 sequence: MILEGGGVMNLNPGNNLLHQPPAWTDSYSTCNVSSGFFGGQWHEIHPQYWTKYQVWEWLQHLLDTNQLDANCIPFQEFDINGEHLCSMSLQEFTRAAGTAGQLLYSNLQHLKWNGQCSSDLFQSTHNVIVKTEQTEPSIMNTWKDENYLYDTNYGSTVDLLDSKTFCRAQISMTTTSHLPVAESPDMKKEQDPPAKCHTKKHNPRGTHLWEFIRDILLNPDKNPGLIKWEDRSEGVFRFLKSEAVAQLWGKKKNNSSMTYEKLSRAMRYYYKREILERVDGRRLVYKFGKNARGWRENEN
Outline: as §1

SPI1 = SPI1 (Homo sapiens, UniProt P17947 1-270); details: protein: recombinant; tags: N-terminal GST; dsDNA, one strand shown
Outline: as §1

SPIB = SPIB (Homo sapiens, UniProt Q01892 1-262); details: protein: recombinant; tags: N-terminal GST; dsDNA, one strand shown
Sequence of SPIB (Q01892 whole entry): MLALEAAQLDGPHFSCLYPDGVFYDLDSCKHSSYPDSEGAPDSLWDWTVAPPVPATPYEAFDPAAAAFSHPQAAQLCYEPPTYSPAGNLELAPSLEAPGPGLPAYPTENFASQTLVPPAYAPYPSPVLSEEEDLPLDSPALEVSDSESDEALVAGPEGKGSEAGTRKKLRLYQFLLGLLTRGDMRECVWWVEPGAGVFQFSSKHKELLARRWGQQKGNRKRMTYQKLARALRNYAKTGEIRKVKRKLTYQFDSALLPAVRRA
Outline: as §1

ELK3 = biological target: T6, ELK3 (Homo sapiens, UniProt P41970 1-407); details: protein: recombinant; tags: N-terminal GST; dsDNA, one strand shown
T6 sequence: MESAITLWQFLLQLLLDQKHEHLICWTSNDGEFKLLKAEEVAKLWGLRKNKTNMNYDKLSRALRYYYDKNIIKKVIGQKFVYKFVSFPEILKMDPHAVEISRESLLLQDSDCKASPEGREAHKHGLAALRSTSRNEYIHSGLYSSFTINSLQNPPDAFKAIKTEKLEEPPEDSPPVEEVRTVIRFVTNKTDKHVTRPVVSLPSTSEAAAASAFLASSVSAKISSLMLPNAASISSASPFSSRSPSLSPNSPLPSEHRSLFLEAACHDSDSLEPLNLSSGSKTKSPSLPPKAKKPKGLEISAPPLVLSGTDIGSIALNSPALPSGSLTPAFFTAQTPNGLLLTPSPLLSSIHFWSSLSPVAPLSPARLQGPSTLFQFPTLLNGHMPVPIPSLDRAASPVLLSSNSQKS
Outline: as §1

FEV = biological target: T7, FEV (Homo sapiens, UniProt Q99581 1-238); details: protein: recombinant; tags: N-terminal GST; dsDNA, one strand shown
T7 sequence: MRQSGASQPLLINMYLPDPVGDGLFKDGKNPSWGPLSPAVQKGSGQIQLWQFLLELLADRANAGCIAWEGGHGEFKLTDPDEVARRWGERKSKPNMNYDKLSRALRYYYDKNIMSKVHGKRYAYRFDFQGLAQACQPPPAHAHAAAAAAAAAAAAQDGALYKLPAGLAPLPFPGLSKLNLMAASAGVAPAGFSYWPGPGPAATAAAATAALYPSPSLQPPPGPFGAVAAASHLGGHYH
Outline: as §1

ETV5 = ETV5 (Homo sapiens, UniProt P41161 1-510); details: protein: recombinant; tags: N-terminal GST; dsDNA, one strand shown
Sequence of ETV5 (P41161 whole entry): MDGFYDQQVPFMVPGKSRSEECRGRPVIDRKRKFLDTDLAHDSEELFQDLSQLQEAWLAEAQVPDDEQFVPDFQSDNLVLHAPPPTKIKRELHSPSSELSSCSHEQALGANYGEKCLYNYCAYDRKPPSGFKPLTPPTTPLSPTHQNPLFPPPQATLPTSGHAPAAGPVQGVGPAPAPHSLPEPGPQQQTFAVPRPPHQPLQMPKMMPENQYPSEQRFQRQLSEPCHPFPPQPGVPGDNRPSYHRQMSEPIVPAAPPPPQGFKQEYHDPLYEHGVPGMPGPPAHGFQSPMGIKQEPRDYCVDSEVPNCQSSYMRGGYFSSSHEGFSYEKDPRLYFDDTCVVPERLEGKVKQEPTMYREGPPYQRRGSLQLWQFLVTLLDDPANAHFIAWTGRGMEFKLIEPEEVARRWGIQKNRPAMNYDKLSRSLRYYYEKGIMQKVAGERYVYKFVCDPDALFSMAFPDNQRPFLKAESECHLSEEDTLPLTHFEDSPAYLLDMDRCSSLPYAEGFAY
Outline: as §1

HSF1 = HSF1 (Homo sapiens, UniProt Q00613 1-529); details: protein: recombinant; tags: N-terminal GST; chain copies: 3; dsDNA, one strand shown
Sequence of HSF1 (Q00613 whole entry): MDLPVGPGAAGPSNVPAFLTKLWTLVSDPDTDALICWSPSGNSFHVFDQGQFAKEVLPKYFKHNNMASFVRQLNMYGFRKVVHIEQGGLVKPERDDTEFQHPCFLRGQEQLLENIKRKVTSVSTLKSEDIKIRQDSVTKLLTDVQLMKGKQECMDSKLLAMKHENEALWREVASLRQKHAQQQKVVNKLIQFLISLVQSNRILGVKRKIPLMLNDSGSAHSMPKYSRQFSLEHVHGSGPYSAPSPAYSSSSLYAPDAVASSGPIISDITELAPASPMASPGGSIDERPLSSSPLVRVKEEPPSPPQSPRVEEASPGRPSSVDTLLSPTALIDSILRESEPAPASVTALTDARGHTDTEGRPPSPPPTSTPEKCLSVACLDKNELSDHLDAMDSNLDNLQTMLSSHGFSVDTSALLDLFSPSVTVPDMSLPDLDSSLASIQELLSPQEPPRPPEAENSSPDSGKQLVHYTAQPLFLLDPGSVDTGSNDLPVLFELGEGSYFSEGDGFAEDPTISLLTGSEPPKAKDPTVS
Outline: as §1

SPIC = biological target: T8, SPIC (Homo sapiens, UniProt Q8N5J4 1-248); details: protein: recombinant; tags: N-terminal GST; dsDNA, one strand shown
T8 sequence: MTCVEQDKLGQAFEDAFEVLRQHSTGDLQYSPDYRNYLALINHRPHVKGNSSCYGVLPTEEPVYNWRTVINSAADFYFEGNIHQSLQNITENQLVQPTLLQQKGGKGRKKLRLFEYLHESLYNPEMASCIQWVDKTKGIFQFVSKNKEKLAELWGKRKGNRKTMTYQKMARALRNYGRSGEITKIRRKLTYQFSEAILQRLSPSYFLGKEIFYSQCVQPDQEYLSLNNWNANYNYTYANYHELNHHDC
Outline: as §1

ELF4 = ELF4 (Homo sapiens, UniProt Q99607 1-663); details: protein: recombinant; tags: N-terminal GST; dsDNA, one strand shown
Sequence of ELF4 (Q99607 whole entry): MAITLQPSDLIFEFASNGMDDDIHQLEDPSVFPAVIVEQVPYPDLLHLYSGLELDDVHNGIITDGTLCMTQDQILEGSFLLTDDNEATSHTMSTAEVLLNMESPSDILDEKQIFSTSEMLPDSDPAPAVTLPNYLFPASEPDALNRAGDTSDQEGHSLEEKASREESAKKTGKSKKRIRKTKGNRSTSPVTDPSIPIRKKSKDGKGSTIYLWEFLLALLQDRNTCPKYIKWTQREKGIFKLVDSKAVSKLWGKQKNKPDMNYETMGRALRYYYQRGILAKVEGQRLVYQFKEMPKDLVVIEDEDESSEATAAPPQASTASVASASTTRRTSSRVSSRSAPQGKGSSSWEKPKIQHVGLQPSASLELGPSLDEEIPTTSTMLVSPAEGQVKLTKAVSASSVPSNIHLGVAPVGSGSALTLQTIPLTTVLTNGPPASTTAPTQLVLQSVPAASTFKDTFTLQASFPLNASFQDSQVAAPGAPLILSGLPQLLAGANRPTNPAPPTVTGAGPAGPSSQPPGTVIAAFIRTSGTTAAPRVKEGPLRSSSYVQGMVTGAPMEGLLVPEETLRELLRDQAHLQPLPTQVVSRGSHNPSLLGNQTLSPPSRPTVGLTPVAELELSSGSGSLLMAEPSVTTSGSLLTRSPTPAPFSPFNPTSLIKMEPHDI
Outline: as §1

ELK4 = biological target: T9, ELK4 (Homo sapiens, UniProt P28324-2 1-405); details: protein: recombinant; tags: N-terminal GST; dsDNA, one strand shown
T9 sequence: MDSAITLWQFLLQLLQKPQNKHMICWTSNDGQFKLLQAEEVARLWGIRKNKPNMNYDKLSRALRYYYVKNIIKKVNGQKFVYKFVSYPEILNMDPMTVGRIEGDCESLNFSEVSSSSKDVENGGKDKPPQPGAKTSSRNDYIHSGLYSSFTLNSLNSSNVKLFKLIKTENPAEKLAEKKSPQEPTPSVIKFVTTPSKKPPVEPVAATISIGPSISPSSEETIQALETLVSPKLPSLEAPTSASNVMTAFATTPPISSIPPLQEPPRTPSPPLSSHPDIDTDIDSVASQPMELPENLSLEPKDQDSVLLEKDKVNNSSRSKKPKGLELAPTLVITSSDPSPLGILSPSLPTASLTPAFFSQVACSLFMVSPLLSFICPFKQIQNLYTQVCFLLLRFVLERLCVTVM
Outline: as §1

ETV2 = biological target: T10, ETV2 (Homo sapiens, UniProt O00321 1-342); details: protein: recombinant; tags: N-terminal GST; dsDNA, one strand shown
T10 sequence: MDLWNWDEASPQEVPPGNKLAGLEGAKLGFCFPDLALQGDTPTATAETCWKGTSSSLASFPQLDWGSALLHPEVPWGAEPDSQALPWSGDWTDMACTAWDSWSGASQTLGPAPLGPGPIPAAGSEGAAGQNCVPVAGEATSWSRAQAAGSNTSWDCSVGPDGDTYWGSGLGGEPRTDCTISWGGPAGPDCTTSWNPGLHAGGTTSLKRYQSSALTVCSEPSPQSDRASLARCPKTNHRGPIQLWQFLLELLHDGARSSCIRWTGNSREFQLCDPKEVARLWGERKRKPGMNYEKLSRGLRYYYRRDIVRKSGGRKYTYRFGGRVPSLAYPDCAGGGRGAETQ
Outline: as §1

ELF3 = biological target: T11, ELF3 (Homo sapiens, UniProt P78545 1-371); details: protein: recombinant; tags: N-terminal GST; dsDNA, one strand shown
T11 sequence: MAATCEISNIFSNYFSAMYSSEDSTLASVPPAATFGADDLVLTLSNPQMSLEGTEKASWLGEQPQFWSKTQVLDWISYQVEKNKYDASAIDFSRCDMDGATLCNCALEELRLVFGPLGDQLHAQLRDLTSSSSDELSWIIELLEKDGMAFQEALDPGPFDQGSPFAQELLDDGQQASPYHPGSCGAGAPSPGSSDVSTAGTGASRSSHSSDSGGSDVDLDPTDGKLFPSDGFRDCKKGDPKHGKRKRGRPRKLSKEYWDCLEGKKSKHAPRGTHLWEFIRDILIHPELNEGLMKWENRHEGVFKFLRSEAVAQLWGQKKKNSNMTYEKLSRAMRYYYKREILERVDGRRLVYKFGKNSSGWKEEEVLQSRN
Outline: as §1

CRX = CRX (Homo sapiens, UniProt O43186 1-299); details: protein: recombinant; tags: N-terminal GST; dsDNA, one strand shown
Sequence of CRX (O43186 whole entry): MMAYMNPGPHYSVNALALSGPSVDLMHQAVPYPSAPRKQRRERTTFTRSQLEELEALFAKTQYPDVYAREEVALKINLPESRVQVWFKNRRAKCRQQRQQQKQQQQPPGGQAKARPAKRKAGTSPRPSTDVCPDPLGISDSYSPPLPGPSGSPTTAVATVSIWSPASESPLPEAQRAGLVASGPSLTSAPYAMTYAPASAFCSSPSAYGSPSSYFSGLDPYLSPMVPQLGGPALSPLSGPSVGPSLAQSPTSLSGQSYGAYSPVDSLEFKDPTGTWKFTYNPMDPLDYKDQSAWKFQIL
Outline: as §1

ETV1 = ETV1 (Homo sapiens, UniProt P50549 1-477); details: protein: recombinant; tags: N-terminal GST; dsDNA, one strand shown
Sequence of ETV1 (P50549 whole entry): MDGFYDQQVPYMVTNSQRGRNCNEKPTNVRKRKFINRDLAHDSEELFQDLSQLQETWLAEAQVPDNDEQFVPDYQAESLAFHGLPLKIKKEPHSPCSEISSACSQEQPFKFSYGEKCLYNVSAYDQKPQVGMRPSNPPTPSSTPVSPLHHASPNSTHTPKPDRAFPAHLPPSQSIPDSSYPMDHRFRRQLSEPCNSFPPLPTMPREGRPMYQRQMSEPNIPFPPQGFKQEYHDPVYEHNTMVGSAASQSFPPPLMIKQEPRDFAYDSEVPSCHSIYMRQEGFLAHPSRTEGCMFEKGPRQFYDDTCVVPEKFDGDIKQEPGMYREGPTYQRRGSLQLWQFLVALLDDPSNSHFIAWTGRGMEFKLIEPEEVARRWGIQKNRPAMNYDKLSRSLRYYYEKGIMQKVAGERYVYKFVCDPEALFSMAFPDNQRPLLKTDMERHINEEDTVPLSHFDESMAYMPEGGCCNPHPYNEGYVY
Outline: as §1

## CCCATT
FLI1
  binding signal: 1.36 fold enrichment (6-mer frequency, TF over GST control)
ELK1
  binding signal: 1.25 fold enrichment (6-mer frequency, TF over GST control)
GABPA
  binding signal: 1.46 fold enrichment (6-mer frequency, TF over GST control)
ERG
  binding signal: 1.41 fold enrichment (6-mer frequency, TF over GST control)
ELF1
  binding signal: 1.39 fold enrichment (6-mer frequency, TF over GST control)
EHF
  binding signal: 1.24 fold enrichment (6-mer frequency, TF over GST control)
SPI1
  binding signal: 1.47 fold enrichment (6-mer frequency, TF over GST control)
SPIB
  binding signal: 1.27 fold enrichment (6-mer frequency, TF over GST control)
ELK3
  binding signal: 1.41 fold enrichment (6-mer frequency, TF over GST control)
FEV
  binding signal: 1.28 fold enrichment (6-mer frequency, TF over GST control)
ETV5
  binding signal: 1.38 fold enrichment (6-mer frequency, TF over GST control)
HSF1
  binding signal: 1.15 fold enrichment (6-mer frequency, TF over GST control)
SPIC
  binding signal: 1.43 fold enrichment (6-mer frequency, TF over GST control)
ELF4
  binding signal: 1.23 fold enrichment (6-mer frequency, TF over GST control)
ELK4
  binding signal: 1.26 fold enrichment (6-mer frequency, TF over GST control)
ETV2
  binding signal: 1.56 fold enrichment (6-mer frequency, TF over GST control)
ELF3
  binding signal: 1.22 fold enrichment (6-mer frequency, TF over GST control)
CRX
  binding signal: 1.19 fold enrichment (6-mer frequency, TF over GST control)
ETV1
  binding signal: 1.25 fold enrichment (6-mer frequency, TF over GST control)
